Screening data: PubChem, several laboratories
Hits are enriched below; roughly 0.63% of the tested compounds scored in any of these assays.
NTR1 ag – NTR1 (human) agonism; 330,000 tested, 0.17% active; activation, % at 20 µM; AID 493036; NTR1-U2OS beta-arrestin-GFP spot imaging, agonist mode; P30989;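 active means activation at or above 40% of the spot to cytoplasm intensity ratio, with at least 20 cells analyzed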
Target sequence (P30989 whole entry, looked up): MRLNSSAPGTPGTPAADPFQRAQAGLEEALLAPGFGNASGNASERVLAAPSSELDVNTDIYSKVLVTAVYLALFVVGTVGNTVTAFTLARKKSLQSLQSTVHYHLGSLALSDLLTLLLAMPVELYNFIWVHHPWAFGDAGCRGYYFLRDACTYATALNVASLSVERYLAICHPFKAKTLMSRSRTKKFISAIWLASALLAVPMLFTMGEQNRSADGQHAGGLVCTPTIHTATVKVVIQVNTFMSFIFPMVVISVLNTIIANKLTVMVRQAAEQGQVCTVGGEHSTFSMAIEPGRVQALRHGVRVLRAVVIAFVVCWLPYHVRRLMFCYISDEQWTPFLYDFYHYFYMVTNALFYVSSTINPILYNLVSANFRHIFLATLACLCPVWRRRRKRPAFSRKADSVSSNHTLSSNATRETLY
HIF activator – HIF pathway transcriptional activation; U2OS HRE-luciferase reporter, luminescence; normalized: DMSO 0%, desferrioxamine 100%; activation, % at 7.5 µM (by protocol); 300,000 tested, 0.32% active;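 active means mean activation of at least 10% of the iron chelator positive control signal, with at least half of replicates also reaching 10%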
Platelet DG rel – modulates dense granule release in human platelets; human platelet-rich plasma, SFLLRN dense granule ATP release, luminescence; inhibition, %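 (compounds screened at 7.5 µM in platelet-rich plasma)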; 300,000 tested, 0.22% active; AID 1663;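 active means mean replicate score, as percent of positive control, at or above 50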
Of the large screens only hits and unclear results are named; the others gave an inactive call.

O=C(COc1ccc(Cl)cc1)Nc1ccc(CN2CCOCC2)cc1	none (no result: HIF activator, Platelet DG rel)
NC(=O)c1sc2nccc(Nc3ccccc3)c2c1N	HIF activator 10.5
NS(=O)(=O)c1cccc(NC(=O)CSc2nnnn2-c2ccccc2)c1	none
Cc1cc(C)n(CCC(=O)N/N=C/c2ccc(O)cc2)n1	none
CCOC(=O)c1c(N)sc(C(=O)Nc2ccc3c(c2)OCO3)c1C	Platelet DG rel 56.4
Cc1cc(C)c2c(N)c(C(=O)Nc3ccccc3F)sc2n1	HIF activator 29.6
CC(C)(C)OC(=O)COc1cc(O)c2c(=O)cc(-c3ccccc3)oc2c1	none
CCOc1cc(C)c(S(=O)(=O)N2CCCC2)cc1C	none
CCOC(=O)N1CCC(Nc2c(-c3ccccc3)c(=O)c2=O)CC1	HIF activator 12.8
CN=c1scc(-c2ccccc2F)n1/N=C/c1ccc[nH]1	none
c1ccc(-c2ccc(-c3nc(-c4ccccn4)no3)cc2)cc1	Platelet DG rel 94.8 (no result: HIF activator)
C1CCC2(CC1)C1=C(CCCC1)Nc1nnnn12	HIF activator 125.8
COc1ccc2cc3cc(C(=O)N4CC(C)CC(C)C4)oc3nc2c1 (stereo not given)	none
Cc1cc(=O)[nH]c(NN=C2CCC(C(C)(C)C)CC2)n1 (stereo not given)	none
CCCCOC(=O)n1c(=O)oc2cc(S(=O)(=O)N3CCCCC3)ccc21	HIF activator 55.1
COc1ccc(S(=O)(=O)N2CCC(C(=O)NCCC(=O)NC3CC3)CC2)cc1	none
CSc1nc(N)n2nc(-c3ccc(Cl)cc3)cc2n1	Platelet DG rel 67.4
CCOC(=O)c1c(C)oc2cc(Cl)c(O)c(CN(C)C)c12	none
CN1CCN(CCC(=O)N/N=C/c2ccccc2F)CC1	none
COc1ccc(C2C(C#N)=C(N)N(N(C)C)C3=C2C(=O)CC(C)(C)C3)cc1 (stereo not given)	none
Nc1nc(CCl)nc(Nc2ccccc2)n1	none
CC(C)(C)NC(=O)COC(=O)c1ccc(Cl)nc1	HIF activator 71.0
O=C(N/N=C/c1cc(Cl)ccc1O)c1ccccc1Br	HIF activator 10
CCOC(=O)C1=C(C)NC(C)=C(C(=O)OCC)C1C(=O)OCC(=O)NC1CCCCC1	none (no result: HIF activator, Platelet DG rel)
COc1ccc(CNC(=O)CCCn2nc(C)c3c(C)n(-c4ccccc4)nc3c2=O)cc1	none
FC(F)(F)c1cc(CCN2CCNC[C@H]2Cc2cccc3ccccc23)cc(C(F)(F)F)c1	NTR1 ag 51
O=C(Nc1ccon1)c1cc2c(s1)CCCCCC2	none
NC(=O)c1cc([N+](=O)[O-])ccc1NCC1CCCCC1	none (no result: HIF activator, Platelet DG rel)
COc1ccc(N=CC2=C(O)c3ccccc3C2=O)c(OC)c1	Platelet DG rel 50.9
Cc1ccc(S(=O)(=O)NCCC(=O)OCC(=O)NC(=O)c2cccn2C)cc1	Platelet DG rel 61
COc1ccc(C(=O)NCCOc2ccccc2)cc1S(=O)(=O)N1CCOCC1	none (no result: HIF activator, Platelet DG rel)
O=C(Nc1cccc(O)c1)c1noc2c1CCCCC2	Platelet DG rel 64
COc1ccc(C(=O)N/N=C/c2ccccn2)cc1OC	none
CC(C)NC(=O)c1ccc2c3n(nc2c1)-c1ccccc1CO3	none
O=C(CSc1nc(-c2ccccc2Cl)ns1)c1ccc(Cl)cc1	none
Cc1ccccc1Nc1nc(N)c2ccccc2n1	Platelet DG rel 57.5 (no result: HIF activator)
CN(C)CCN(Cc1ccccc1)S(=O)(=O)c1ccc(-c2ccc(=O)[nH]n2)s1	Platelet DG rel 51.3
O=C(O)/C=C/c1cccc(NC(=O)c2ccc(Cl)cc2)c1	none
Cn1c(=O)c2c(-c3ccccc3)n3c4ccccc4ncc3c2n(C)c1=O	none
CCOC(=O)c1nc2nc(-c3cccs3)cc(C(F)(F)F)n2n1	none
O=C(O)C1CC1C(=O)N1CCN(c2ccc(Cl)c(Cl)c2)CC1 (stereo not given)	none
COc1ccc(NC(=S)N2CCN(C(=O)c3ccccc3)CC2)cc1	HIF activator 58
CC(/C=N/NC(=O)c1n[nH]c2c1CCC2)=C\c1ccccc1	none
CN(C)S(=O)(=O)c1cccc(NC(=O)CSc2nnnn2-c2ccccc2)c1	Platelet DG rel 50
O=C(CSc1nc2ccccc2c(=O)n1Cc1ccco1)Nc1cccc(O)c1	none
Cc1ccc(S(=O)(=O)NCC(=O)OCC(=O)NC(=O)c2cccn2C)cc1	none
Cc1ccn2cc(-c3ccc(O)c(O)c3)nc2c1	HIF activator 29.6
COC(=O)C1C(=O)N2CCCSC2=C(C#N)C1c1cccs1 (stereo not given)	HIF activator 35.1
CN(C)C(=O)COc1ncnc2sc(-c3ccccc3)cc12	none
NC(=S)N/N=C/c1ccccc1	none
CC(=O)Nc1ccc(CN2CCCCCC2)cc1	none
CC(C)NC(=O)Cn1c(SCC(=O)N2CCCc3ccccc32)nc2ccccc21	none
CCCCOC(=O)c1ccc(NC(=S)NC(=O)c2c(Br)c(C)nn2C)cc1	HIF activator 40.7
C[C@H](NC(=O)c1ccc(Br)cc1)C(=O)NCc1ccc(S(N)(=O)=O)cc1	none
COC1CC(C)NC(=S)N1 (stereo not given)	none
O=C(c1cccc(C(F)(F)F)c1)C1CCCN(C(=O)Cn2cncn2)C1 (stereo not given)	HIF activator 11
CC(C)(C)c1ccc(C(=O)Nc2ccc(F)cc2)s1	none
COc1ccc(F)cc1CSc1nnnn1-c1ccc(O)cc1	HIF activator 477
CCc1n[nH]c(=S)n1/N=C/c1ccc(-c2ccc(Br)cc2)o1	HIF activator 21.6
CCCc1cc(-c2nc(N)ncc2-c2csc(C)n2)c(O)cc1OC	none
O=C(/C=C\Nc1ccccn1)c1ccccc1	none
COc1ccc(C(=O)Nc2cccnc2)cc1	none
Clc1ccc(Cn2ccc(-c3ccc4c(c3)OCO4)n2)cc1Cl	none
Cc1ccc(NC(=S)N2CCC(NC(=O)c3cccc(F)c3)CC2)cc1	none
COc1ccc(NC(=O)COC(=O)c2c3c(nc4ccccc24)CCCC3)cc1	none
CC(Oc1cccc(Cl)c1)C(=O)Nc1cc(S(=O)(=O)N2CCCCC2)ccc1N1CCOCC1 (stereo not given)	none
COc1ccc(N/C=C/C(=O)c2ccccc2)cc1	Platelet DG rel 56
CCOC(=O)c1c(-c2cccs2)csc1NC(=O)CN1CCOCC1	none
CC1=NNC(=O)/C1=C\c1cn(-c2ccccc2)nc1-c1ccc(F)cc1	none (no result: NTR1 ag)
COc1cccc(NC(=O)Cc2nc(-c3ccccc3)sc2-c2ccc(C)cc2)c1	none
Cc1ccccc1-c1noc(-c2ccc(O)cc2)n1	Platelet DG rel 99.7 (no result: HIF activator)
Cc1cccc(NC(=O)c2ccc(NCCO)c([N+](=O)[O-])c2)n1	Platelet DG rel 85
O=C1C(C=Nc2ccc(F)cc2)=C(O)c2ccccc21	none
CN(Cc1ccc(F)cc1)C(=O)C(Cc1ccccc1)NC(=O)c1ccccc1 (stereo not given)	none
CCOC(=O)C1CCN(C(=O)C2CCCN(c3ncnc4c3nc3n4CCCCC3)C2)CC1 (stereo not given)	HIF activator 400.3
O=C1/C(=C/c2ccncc2)Oc2cc(OS(=O)(=O)c3ccccc3)ccc21	none
COC(=O)C1=C(C)N(C)C(=O)NC1c1cc(Cl)cc(Cl)c1OC (stereo not given)	none (no result: HIF activator)
CCN(CC(=O)Nc1c(F)cccc1F)C(=O)c1ccc2c(=O)n3c(nc2c1)CCC3	none (no result: HIF activator, Platelet DG rel)
COc1ccc(/C=N/NC(=O)CCc2n[nH]c(=O)[nH]c2=O)cc1O	none
Cc1ccc(-c2nc(-c3ccccn3)no2)cc1Cl	none
COc1ccc(NC(=O)/C=C/C(=O)O)cc1Cl	none
N=c1c(C(=O)NC2CCCCC2)cc2c(=O)n3ccccc3nc2n1Cc1ccco1	none
COc1ccc(F)cc1S(=O)(=O)N1CCC(C(N)=O)CC1	none
